Efficacy data for 39 compounds are collected here from PubChem BioAssay (NCATS).

The structures appear in SMILES notation. Results with a measured potency or affinity are listed apart. Calls of active or inactive are those of the source. The rule behind the calls is not given here.
Note: 0% is about no effect.

The conditions of this assay: Ebola virus entry assay, green fluorescence channel.
As to `OC1(c2ccccc2)CCNCC1`, the efficacy was 9.98% (inactive).

With `Nc1ccc(S(=O)(=O)Nc2ccccn2)cc1`, the efficacy is -13.9% (inactive).

With `NC(=O)NC1N=C([O][Al])NC1=O` (centres undefined), the efficacy is 12.9% (inactive).

As for `CNC(C)(C)Cc1ccccc1`, the efficacy was -14.9% (inactive).

In the case of `CCN(CC)C(=O)c1ccc(O)c(OC)c1`, the efficacy was 13.1% (inactive).

For the compound `Nc1nc(-c2ccccc2)c(Br)c(=O)[nH]1`, the efficacy was -17% (inactive).

Turning to `CCC(C(=O)NC(=O)NC(C)=O)c1ccccc1` (centres undefined), the efficacy was -14.5% (inactive).

For `Cc1ccnc(NS(=O)(=O)c2ccc(N)cc2)n1`, the efficacy was -24.3% (inactive).

`COc1cccc2c1C(=O)c1c(O)c3c(c(O)c1C2=O)C[C@@](O)(C(=O)CO)CC3OC1CC(N2CCOC(OC)C2)C(O)C(C)O1` (some centres undefined): the efficacy is 57.9% (inactive).

`NCCc1ccn[nH]1`: the efficacy was 19.8% (inactive).

Regarding `NC(=O)c1cc[n+](CC2=C(C(=O)[O-])N3C(=O)[C@@H](NC(=O)Cc4cccs4)[C@H]3SC2)cc1`, the efficacy is -13.3% (inactive).

Consider `CCCCOCCOC(=O)c1cccnc1`, for which the efficacy is -26.3% (inactive).

In the case of `CC(=O)[C@@]1(O)CC[C@H]2[C@@H]3C[C@H](C)C4=CC(=O)C=C[C@]4(C)[C@@]3(F)[C@@H](O)C[C@@]21C`, the efficacy was -18.9% (inactive).

Take `COc1cc(C)c(Cc2cnc(N)nc2N)cc1OC`: the efficacy was -5.94% (inactive).

For the compound `Oc1c(Br)cc(Br)c2cccnc12`, the efficacy was -19.4% (inactive).

Consider `CC1(COc2ccc(CC3SC(=O)NC3=O)cc2)CCCCC1` (centres undefined), for which the efficacy is -16.4% (inactive).

On to `C[C@H]1O[C@@H](n2cc(F)c(=O)[nH]c2=O)[C@H](O)[C@@H]1O`, for which the efficacy is -18.2% (inactive).

Regarding `CCCCC(=O)OCC(=O)[C@H]1[C@H](C)C[C@H]2[C@@H]3C[C@H](F)C4=CC(=O)C=C[C@]4(C)[C@@]3(F)[C@@H](O)C[C@@]21C`, the efficacy was 21.9% (inactive).

As to `COC(=O)/C=C(/C)N`, the efficacy was 22.1% (inactive).

Consider `COc1cc2c(Nc3ccc(Br)cc3F)ncnc2cc1OCC1CCN(C)CC1`, for which the efficacy is 16.7% (inactive).

Regarding `Cc1coc2ccccc2c1=O`, the efficacy was -25.1% (inactive).

For the compound `Cc1nc([N+](=O)[O-])cn1-c1ccc([N+](=O)[O-])cc1`, the efficacy is -13.8% (inactive).

For the compound `CCOc1ccc(NC(=O)CC(C)O)cc1` (centres undefined), the efficacy was 16.1% (inactive).

In the case of `CCCCC(O)/C=C(C)/C=C/C=C/C(=O)N1CCCC1=O` (centres undefined), the efficacy is -13.9% (inactive).

On to `O=C(O)COc1nn(Cc2ccccc2)c2ccccc12`, for which the efficacy was -8.45% (inactive).

As to `c1ccc2c(c1)CCCC2C1=NCCN1` (centres undefined), the efficacy is -12.9% (inactive).

As for `CN(CC1(C)CCCO1)S(=O)(=O)c1ccc(Cl)c(S(N)(=O)=O)c1` (centres undefined), the efficacy is -11% (inactive).

In the case of `N#CCC(=O)NN`, the efficacy is -12.5% (inactive).

As to `O=C1c2c(O)cccc2Cc2cccc(O)c21`, the efficacy is -17.8% (inactive).

In the case of `NC(N)=NCCN1CCCCCCC1`, the efficacy is -19.4% (inactive).

Regarding `COc1cc(C(=O)N2CCOCC2)cc(OC)c1OC`, the efficacy was -19.5% (inactive).

As for `CCCCC(CC)CNC(=O)CC(C)OC(=O)CCC(=O)O` (centres undefined), the efficacy was 12.2% (inactive).

For the compound `Nc1ccc(S(=O)(=O)Nc2ccc(Cl)nn2)cc1`, the efficacy was -19.3% (inactive).

With `COc1cc(/C=C/C(N)=O)cc(OC)c1OC`, the efficacy was -22.5% (inactive).

Regarding `CC(C)Cc1ccc(C(C)C(=O)O)cc1` (centres undefined), the efficacy was 17.8% (inactive).

For the compound `C=CCN1C[C@H](C)N([C@H](c2ccc(C(=O)N(CC)CC)cc2)c2cccc(OC)c2)C[C@H]1C`, the efficacy is -18.5% (inactive).

With `O=C(CCCl)NCc1ccccc1`, the efficacy is -26.1% (inactive).

On to `O=C(Cn1ccnc1[N+](=O)[O-])NCc1ccccc1`, for which the efficacy is -10.1% (inactive).

Regarding `CC(=O)NCCCCCC(=O)O`, the efficacy was -20.5% (inactive).
